Anthrax LF prot = blocks Bacillus anthracis lethal factor protease. multiplex microsphere protease cleavage assay, LF. inhibition, % at 10 µM. actives 0.12% (n = 360,000). AID 588501; also: plate controls were buffer without enzyme for full effect and enzyme alone for no effect
Target sequence (P15917 whole entry, looked up): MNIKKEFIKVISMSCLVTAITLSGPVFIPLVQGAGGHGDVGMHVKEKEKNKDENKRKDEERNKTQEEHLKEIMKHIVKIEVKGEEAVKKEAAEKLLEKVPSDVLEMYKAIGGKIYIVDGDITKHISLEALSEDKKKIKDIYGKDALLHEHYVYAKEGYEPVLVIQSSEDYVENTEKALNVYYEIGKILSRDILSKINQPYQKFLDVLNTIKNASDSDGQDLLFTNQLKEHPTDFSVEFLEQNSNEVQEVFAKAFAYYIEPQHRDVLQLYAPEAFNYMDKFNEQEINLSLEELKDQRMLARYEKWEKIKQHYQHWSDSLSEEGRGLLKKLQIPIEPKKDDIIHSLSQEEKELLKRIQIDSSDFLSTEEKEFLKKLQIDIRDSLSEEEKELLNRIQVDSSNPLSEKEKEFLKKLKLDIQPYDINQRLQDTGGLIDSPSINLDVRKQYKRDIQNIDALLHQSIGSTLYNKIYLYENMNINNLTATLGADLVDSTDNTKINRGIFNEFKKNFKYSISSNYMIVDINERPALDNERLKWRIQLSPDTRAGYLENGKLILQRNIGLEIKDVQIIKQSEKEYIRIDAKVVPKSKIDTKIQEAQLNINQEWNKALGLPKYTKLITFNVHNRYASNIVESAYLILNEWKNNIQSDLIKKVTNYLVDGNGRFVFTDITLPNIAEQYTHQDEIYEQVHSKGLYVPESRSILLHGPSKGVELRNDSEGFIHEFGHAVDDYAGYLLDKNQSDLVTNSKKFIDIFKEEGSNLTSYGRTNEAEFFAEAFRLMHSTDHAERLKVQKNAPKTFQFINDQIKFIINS
Bead autofluor = compound fluorescence in toxin protease inhibitor counterscreen; actives 3.1% (n = 360,000); AID 624483; compound autofluorescence counterscreen, microsphere flow cytometry; hits give high values; fluorescence intensity (no concentration beside the values); in the data active = fluorescence intensity above about 16000; inconclusive = no clear call, values can overlap the other calls
BoNT F protease = blocks Botulinum neurotoxin F light chain protease; Multiplex microsphere protease cleavage assay, flow cytometry; inhibition, % at 10 µM; actives 0.22% (n = 360,000); in the data active = inhibition above about 35%, passing the limit was not always enough; inconclusive = no clear call, values can overlap the other calls; also: plate controls were buffer without enzyme for full effect and enzyme alone for no effect
BoNT-A LC inh2 = inhibitors of Botulinum neurotoxin A light chain protease; actives 0.17% (n = 360,000); inhibition, % at 10 µM; multiplex microsphere protease substrate cleavage, flow cytometry; also: plate controls were buffer without enzyme for full effect and enzyme alone for no effect
* = called active by the depositor; ? = inconclusive. An excerpt weighted towards active compounds, which were near 3.5% of everything screened. Rule as the data show it, unless noted: active = inhibition above about 30%; inconclusive = no clear call, values can overlap the other calls; inactive = below that.

SMILES	Anthrax LF prot	Bead autofluor	BoNT F protease	BoNT-A LC inh2
CN(C)c1ccc(N=Cc2ccco2)cc1	-10	20149*	-23	8
CCCOc1ccc(Cn2c(=O)oc3ccc(C)cc32)cc1	0	4916	-8	-2
CN(C(=O)COC(=O)C1CCN(S(=O)(=O)c2ccc3c(c2)OCCO3)CC1)C1CCCCC1	-1	5738	-5	-1
N#Cc1ccc(OCC(O)CN2CCN(c3ncc(C(F)(F)F)cc3Cl)CC2)cc1 (stereo not drawn)	0	5271	3	0
CC(=O)NC(Cc1ccc(F)cc1)C(=O)N1CCN(C(=O)NCc2ccccc2)CC1 (stereo not drawn)	-6	20125*	-1	-1
CSc1nc(NCC(C)O)c2c3c(sc2n1)CN(C)CC3 (stereo not drawn)	-12	4387	?	0
O=[N+]([O-])c1ccc2nccn2c1	1	24475*	-2	-2
Cn1c(SCCOc2ccccc2Cl)nnc1-c1cccs1	0	22281*	-1	2
Cn1ccnc1SCC(=O)c1c(N)n(C)c(=O)n(C)c1=O	-5	3313	1	0
COc1ccc(NC(=O)COC(=O)c2ccc(S(=O)(=O)N3CCCCCC3)cc2)c(OC)c1	1	5800	6	-2
O=C(Cn1cncn1)NCc1cccc2ccccc12	-2	22835*	1	?
COc1ccc2c(CC(=O)Nc3nccs3)coc2c1	-2	4040	-4	2
CN(C)/C(CN1CCOCC1)=C1\N=C(c2ccccc2)OC1=O	1	23718*	-1	0
CCCOc1ccc(F)cc1-c1cc(C(=O)NCc2cc(C(F)(F)F)cc(C(F)(F)F)c2)[nH]n1	-4	3522	-5	0
Cc1ccc(C)c(Cn2nnc3c(=O)[nH]c(C(=O)NCc4ccco4)nc32)c1	-9	22656*	1	2
N#CCSc1nnc(-c2ccc(S(=O)(=O)N3CCOCC3)cc2)n1CC1CCCO1 (stereo not drawn)	-6	22267*	-6	?
O=C(Nc1ccc(NC(=O)c2cccs2)c(Cl)c1)c1ccco1	1	2204	0	1
COc1ccccc1OCC(=O)Nc1ccc(Cl)cc1	-2	23170*	-4	?
COc1ccc(C2=NOC(C(=O)Nc3ccc(C)cc3)C2)cc1OC (stereo not drawn)	3	21677*	3	2
O=C(CCN1CCN(S(=O)(=O)c2cccc([N+](=O)[O-])c2)CC1)Nc1ccccc1F	-3	5492	2	0
Cc1nc(SCC(=O)c2ccc(Cl)cc2)c([N+](=O)[O-])[nH]1	-2	24383*	-8	?
COC(=O)c1ccccc1NC(=O)CN1CCC(NC(=O)c2ccccc2C)CC1	1	16191*	-4	0
CC(OC(=O)C1CCN(S(=O)(=O)c2ccc(F)cc2)CC1)C(=O)NC1CCCCC1C (stereo not drawn)	4	6352	-8	-1
O=C(CN1C(=O)COc2ccccc21)NCCCN1CCN(c2ccccc2F)CC1	-3	4068	3	2
CC(=O)NCc1ccc(S(=O)(=O)N2CCN(S(=O)(=O)c3ccc4ccccc4c3)CC2)cc1	-4	6825	-5	-6
SMILES	Anthrax LF prot	Bead autofluor	BoNT F protease	BoNT-A LC inh2
O=C(c1cccs1)N1CCc2ccccc21	2	21871*	1	1
O=C(O)c1ccccc1NCN1C(=O)C2CC=C(Cl)CC2C1=O (stereo not drawn)	-4	24033*	-4	-4
Cc1onc(-c2ccccc2Cl)c1C(=O)O/N=C(\N)c1cccc([N+](=O)[O-])c1	-6	3790	-6	0
COc1cc(C2Nc3ccc4ncccc4c3C3=C2C(=O)CCC3)cc(OC)c1O (stereo not drawn)	-1	2600	-11	0
COCC(=O)NCc1ccc2c(c1)OCO2	1	22350*	4	2
CCOC(=O)CSc1nc2ccc(NC(=O)CSc3nnnn3Cc3ccccc3)cc2s1	-4	20885*	-3	-2
Cn1c(=O)c2cc(NC(=O)Cc3ccccc3F)ccc2n1Cc1ccc(Cl)cc1	-1	4167	0	0
CN(C)CCN(C)C1CN(Cc2ccc(F)cc2)S(=O)(=O)C1 (stereo not drawn)	0	5350	10	0
N/C(=N\OC(=O)c1ccc(Cl)cc1)c1ccccn1	0	21717*	8	?
O=c1[nH]c(=O)n(Cc2ccco2)c2c1C(C(F)(F)F)(C(F)(F)F)N=C(CCc1ccccc1)N2	0	8965	18	3
Cc1ccc(C)c(OCC(=O)Nc2nc3ccc([N+](=O)[O-])cc3s2)c1C	-1	22520*	-1	?
CCC(C)[C@H](NC(=O)NC1CC1)C(=O)O (stereo partly drawn)	-2	23360*	0	?
CCC(CC)C(=O)Nc1cccc(C(=O)Nc2ccc(S(N)(=O)=O)cc2)c1	-6	3823	-5	-1
O=C(NCc1cccnc1)c1ccc2c(c1)OCO2	-2	22188*	-3	?
CCOC(OCC)c1cn(Cc2ccc(C(=O)c3ccccc3)cc2)nn1	-2	2952	0	0
COc1ccc(S(=O)(=O)N2CCCCC2)cc1NC(=O)C1CC1C (stereo not drawn)	-1	4747	-2	-6
CCOC(=O)CCC(=O)NCc1ccc2c(c1)cc(C)n2C	21	18146*	12	15
COCCn1nnnc1C(C(C)C)N(Cc1ccccc1)Cc1cc2cc(OC)ccc2[nH]c1=O (stereo not drawn)	8	5669	4	1
CC(C)NC(=O)C1CCN(C(=O)C(C(=O)c2ccccc2)n2cc(Cl)ccc2=O)CC1 (stereo not drawn)	0	23513*	-3	0
COc1ccc(S(=O)(=O)Oc2ccc3c(c2)O/C(=C\c2cccnc2)C3=O)cc1	-2	23126*	-2	?
CC1(C)Cc2c(sc3nc(-c4cc5ccccc5o4)n(N)c(=O)c23)CO1	-1	21859*	4	?
CC1(C)C(C(=O)OCC(Cl)(Cl)Cl)N2C(=O)C(NC(=O)Cc3ccccc3)C2S1=O (stereo not drawn)	-2	4048	20	2
Cc1nc(N2CCN(Cc3ccccc3)CC2)nc2c1C(=O)CCC2	-5	4263	29	0
COc1ccc(S(=O)(=O)N2CCOC23CCN(S(=O)(=O)c2cc(F)ccc2F)CC3)cc1	0	5736	?	-1
COc1ccc(N2CCN(c3nc(NCCc4ccc(OC)c(OC)c4)nc(OC)n3)CC2)cc1	-5	22889*	0	?
SMILES	Anthrax LF prot	Bead autofluor	BoNT F protease	BoNT-A LC inh2
COc1ccc(C2=Nn3c(nnc3-c3ccccn3)SC2)cc1	-2	24133*	-2	?
CCNC(=O)COC(=O)C1CCC(=O)N(c2ccc(OC)cc2)C1c1ccc(OC)cc1 (stereo not drawn)	-3	21386*	-2	-1
O=C(COc1ccc(Cl)cc1Cl)N1CCN(c2ccccn2)CC1	2	3739	-4	0
O=C(CN1CCOCC1)Nc1ccc(Cl)cc1	-4	3809	?	2
c1ccc(Cn2nnnc2-c2ccco2)cc1	2	16264*	0	0
CCc1nnc(NC(=O)CSc2nnc(CNc3cccc(C)c3)n2-c2ccccc2)s1	-11	8374	3	3
COc1ccc([N+](=O)[O-])cc1NCC(=O)Nc1cc(S(=O)(=O)N2CCCCC2)ccc1C	2	3704	-10	-1
CSc1ccc(CN2CCC(C)(Oc3cccc(Cl)c3)C2)cc1 (stereo not drawn)	-6	2976	-2	0
N/C(=N\OC(=O)C12CC3CC(CC(C3)C1)C2)c1ccccc1	-10	17662*	5	5
CNc1nc(SCc2ccccc2)nc(N2CCOCC2)n1	-3	11491	-9	-1
CCC1(C)Cc2ccccc2-c2nc(NCCO)n(-c3ccccc3)c(=O)c21 (stereo not drawn)	-5	16333*	-5	0

Screening results as filed in PubChem.
